# Screening data: PubChem, National Center for Advancing Translational Sciences (NCATS)
# USP2a block – USP2a (human) protease inhibition; O75604; USP2 core, Ub-CHOP2 coupled fluorogenic reporter, 485/531; Potency, µM (series often up to 38.3 µM), inactives show at the highest dose activity change, negative = inhibition, hits mostly inhibitors; 330,000 compounds, 0.01% hits; AID 463254;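 further: potency means the concentration at half of the fitted maximal effect; plate controls were DMSO wells for no effect and full inhibition by NEM control for full effect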
#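 Cell-free coupled assay: 10nM USP2 core preincubated 30min RT with compound in Tris-HCl pH 8.0/CaCl2/CHAPS buffer, then 25nM Ub-CHOP2 and 25nM reporter substrate; fluorescence (Ex 485/Em 531) read after 60min RT, normalized to NEM inhibition, concentration-response curves fitted.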
# USP1 inh – inhibitors of human USP1/UAF1 deubiquitinase. AID 743255. 390,000 compounds, 0.23% hits. recombinant USP1/UAF1, Ub-Rhodamine cleavage fluorescence. O94782. Potency, µM (series often up to 57.1 µM), without a hit: top-dose activity change, negative = inhibition, usual class: inhibitors; further: potency means the concentration at half of the fitted maximal effect; on the % scale 0 is the no-effect control and ±100 the full control effect; nearly all actives have a fitted effect of over 60% in size
#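 Step one: compound is pinned into 1nM USP1/UAF1 in HEPES pH 7.8 buffer with TCEP. Step two: 15 min room-temperature incubation. Step three: Ub-Rho (150nM final) starts cleavage, tracked by fluorescence over six one-minute reads.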
# IL-1B inflam inh – inflammasome signaling inhibition, IL-1 beta readout | THP-1 LPS/ATP IL-1B secretion, AlphaLISA, 16 h; active compounds read low | activity change, % at 57.5 µM | 360,000 compounds, 4.7% hits | AID 743279; in the data active means activity change below about -50%; inconclusive means mostly about -30% to -49%; further: on the % scale 0 is the no-effect control and ±100 the full control effect
#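 THP-1 cells pretreated 1 hr with compounds (up to 57.5 uM final), then stimulated with LPS (250 ng/mL final) plus ATP (1.25 mM final); secreted IL-1B measured by AlphaLISA after 16 hr, decreased signal indicating inhibition.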
# ATXN viability – cell viability loss in ATXN counter-screen; S2 cells (HEK-293 line with an ATXN2-luciferase reporter) viability, CellTiter-Fluor protease fluorescence, 24 h; Potency, µM (titrated, usually from 56.7 µM), usual class: cytotoxic; 400,000 compounds, 0.49% hits; AID 651635; further: potency means the concentration at half of the fitted maximal effect; nearly all actives have a fitted effect of over 40% in size
# ATXN2 expr inh – reduces ATXN2 reporter expression in HEK-293 cells; HEK-293 ATXN2-luciferase reporter, luminescence, 24 h; Potency, µM (top dose mostly 57 µM), inactives show top-dose activity change, negative = inhibition, hits mostly inhibitors; 360,000 compounds, 0.72% hits; AID 1745845; further: potency means the concentration at half of the fitted maximal effect; on the % scale 0 is the no-effect control and ±100 the full control effect; nearly all actives have a fitted effect of over 55% in size
#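 qHTS (up to 57 uM final) was run with 24 h compound exposure of reporter cells at 37 °C. Each well was multiplexed: SteadyGlo luminescence measured ATXN2-luciferase expression after a fluorogenic Gly-Phe-AFC viability readout (25 uM final).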
# An asterisk follows results filed as active; i = inactive; ? = inconclusive; nt = no result shown; [ ] = remark or other dose. The list is not random: actives were taken first. Their share in the collection is about 4.8%. Unless noted, the call rests on the fitted dose curve; in most records, active means well fitted curve in the direction sought with a large enough effect; inconclusive means small, poorly fitted or top-dose-only effect, or another doubt; inactive means no such curve, though single readings can be large; an effect the other way counts as inactive or inconclusive.
SMILES,USP2a block,USP1 inh,IL-1B inflam inh,ATXN viability,ATXN2 expr inh
CCOC(=O)c1cc(-c2ccc(F)cc2)n(CCC(=O)Nc2cc(OC)cc(OC)c2)c1C,nt,6%,nt,nt,nt
CN1CCN(C(=O)c2cc(COc3ccc(F)cc3Cl)on2)CC1c1ccccc1 (centres undefined),-6%,0%,-88*,i,-28%
O=[N+]([O-])c1ccc(NN=Cc2ccccc2O)nc1,nt,-18%,59,nt,?
COc1cccc(C(=O)OCC(=O)NCC2CCCO2)c1 (centres undefined),-1%,-12%,9,?,4%
Cc1cccc(C)c1NC(=O)c1nc(S(=O)(=O)Cc2ccccc2)ncc1Cl,0%,-4%,-101*,?,?
O=P(c1ccccc1)(c1ccccc1)c1nc(-c2ccc(Cl)cc2)oc1N1CCOCC1,-14%,?,-65*,?,-18%
COc1ccc(CCNc2nc(-c3ccccn3)cs2)cc1OC,1%,-25%,8,?,nt
COc1cc2ccc3c(CCN(C)C)cc(OC)c(OC)c3c2cc1OC,2%,-11%,?,i,nt
CC1CN(CCNC(=O)C2CCCc3c2[nH]c2ccccc32)Cc2ccccc2O1 (centres undefined),nt,nt,nt,i,nt
Cc1ccnc(NC(=O)C2CCN(S(=O)(=O)c3cccc4nonc34)CC2)c1,-2%,-8%,-51*,i,4%
CC1CC(C)CN(C(=O)C(C)N2CCN(S(=O)(=O)c3ccc(Br)s3)CC2)C1 (centres undefined),0%,-22%,-59*,i,-18%
CC(C)N(C(=O)[C@H]1C[C@H](CC(=O)NCC23CC4CC(CC(C4)C2)C3)C(=O)N2CCc3c([nH]c4cc(-c5ccco5)ccc34)[C@]12C)C(C)C,1%,-23%,-24,i,11%
COc1cc(/C=C(/C#N)c2ccc(F)cc2)ccc1Oc1ccc([N+](=O)[O-])cn1,5%,-8%,-54*,i,-28%
Oc1c(C(Nc2nc3ccccc3s2)c2ccco2)ccc2cccnc12 (centres undefined),-1%,0%,-99*,?,?
Cn1c(/C=C/c2ccccc2)nc2ccccc2c1=O,-7%,-3%,-2,i,53%
c1ccc2c(C[C@@H]3CNCCN3CC3CCCCC3)cccc2c1,-23%,-1%,-58*,?,?
Cn1ccnc1SCC(=O)NC1CCCCC1,-5%,-1%,43,i,7%
Fc1ccc(/C=C2\CCCC3=C2Nc2ncnn2C3c2ccc(F)cc2)cc1 (centres undefined),-9%,-13%,-122*,18µM*,25µM*
COc1ccc(CCNC(=O)c2cnn(-c3nccc(-c4ccco4)n3)c2C)cc1,nt,nt,nt,i,nt
CN1/C(=C\C(=O)C[n+]2ccc3ccccc3c2)C(C)(C)c2ccccc21,3%,-19%,-53*,?,0%
Cc1cccc(C(=O)Nc2sc3c(c2C(=O)N2CCCCC2)CCC(C)C3)c1 (centres undefined),nt,-16%,nt,i,4%
COc1ccc(C(=O)N/C(=C/c2cccs2)c2nc3ccccc3[nH]2)cc1OC,3%,-10%,0,?,nt
CCn1c(=S)sc2c(=O)n(CC(=O)Nc3ccccc3C(F)(F)F)c(C)nc21,5%,-11%,-4,32µM*,nt
CCc1ccc(NC(=O)CCS(=O)(=O)c2ccc3c(c2)oc(=O)n3C)cc1,nt,?,nt,i,-5%
CN(C)c1ccc(C(=O)C(O)c2ccccc2Cl)cc1 (centres undefined),nt,2%,?,i,-22%
SMILES,USP2a block,USP1 inh,IL-1B inflam inh,ATXN viability,ATXN2 expr inh
O=C1/C(=C/Nc2ccc3c(c2)OCO3)CCc2ccccc21,2%,?,-2,i,6%
CCCOc1cccc(C(=O)Nc2ccc(CN3CCOCC3)cc2)c1,-1%,-21%,-53*,i,-15%
O=c1c2cc(NC(=S)NCCCN3CCC(Cc4ccccc4)CC3)ccc2nc2n1CCCCC2,1%,-23%,-91*,i,-12%[11.3 µM]
O=C(CCOc1ccccc1)Nc1ccnn1C1CCN(CCc2ccccc2)CC1,1%,-4%,-52*,i,-7%
NC(Cc1ccccc1)c1csc(Nc2ccc(C(=O)c3ccccc3)cc2)n1 (centres undefined),nt,nt,-69*,?,?
COc1ccc2c(c1)OC[C@H]1[C@H]2N2C(=O)c3ccccc3NC(=O)[C@@]2(C)[C@H]1c1ccccc1,-4%,?,-78*,?,-25%
O=C(CCc1ccccc1)c1nnc(-c2ccccc2)o1,2%,-13%,-53*,i,22%
